Screening results: PubChem BioAssay, National Center for Advancing Translational Sciences (NCATS)
SMN2 splice up – SMN2 splice variant enhancement; HEK293 SMN2-luciferase splicing reporter, luminescence, 30-36 h; Potency, µM (series often up to 46.1 µM), inactives show at the top dose activity change, positive = activation, actives largely listed as activators; 2.8% of 210,000 active; AID 1458; further: % of control where 0% means no effect; nearly all actives have a fitted effect of over 55% in size
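qHTS luciferase splicing reporter: luminescence rises when SMN2 exon 7 is included in transfected HEK293 cells. Compound exposure lasted 30-36 h at 37C, with 4.5 mM final sodium butyrate as control, followed by a ONE-Glo read.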
FLuc modulator – counter-screen for miR-21 project: firefly luciferase inhibitors or activators. 6.9% of 360,000 active. purified FLuc, Km substrates, luminescence inhibition. P08659. Potency, µM (series often up to 57.5 µM), for inactives: at the top dose activity change, negative = inhibition, usual class: inhibitors;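 further: plate controls were vehicle for no effect and reference inhibitor for full effect; nearly all actives have a fitted effect of over 55% in size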
Target sequence (P08659 whole entry, looked up): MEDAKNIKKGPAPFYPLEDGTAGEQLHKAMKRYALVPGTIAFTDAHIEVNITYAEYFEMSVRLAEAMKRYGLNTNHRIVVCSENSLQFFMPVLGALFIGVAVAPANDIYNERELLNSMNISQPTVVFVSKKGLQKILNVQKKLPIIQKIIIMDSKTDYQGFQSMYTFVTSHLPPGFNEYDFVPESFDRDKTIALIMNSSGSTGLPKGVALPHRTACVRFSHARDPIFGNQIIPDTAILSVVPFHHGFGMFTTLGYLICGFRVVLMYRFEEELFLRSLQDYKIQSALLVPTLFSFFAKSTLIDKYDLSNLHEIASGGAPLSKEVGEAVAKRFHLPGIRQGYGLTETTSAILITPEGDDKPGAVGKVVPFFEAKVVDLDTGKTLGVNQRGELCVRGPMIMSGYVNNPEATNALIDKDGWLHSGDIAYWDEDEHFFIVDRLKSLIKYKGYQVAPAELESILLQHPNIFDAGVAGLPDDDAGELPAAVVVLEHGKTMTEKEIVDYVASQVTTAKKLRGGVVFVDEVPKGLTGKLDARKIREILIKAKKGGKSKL
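Biochemical qHTS of compounds, final roughly 60 µM downward over six points, against 10 nM purified firefly luciferase using Km concentrations of substrates (10 uM D-luciferin, 10 uM ATP) in Tris acetate pH 7.5 buffer; luminescence output.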
NPC1 prom act – NPC1 promoter activation | 2.4% of 320,000 active | AID 485313 | Huh7 NPC1 promoter luciferase reporter, 24 h | Potency, µM (doses to about 9.22 µM), for inactives: top-dose activation, most hits filed as activators; further: % of control where 0% means no effect; nearly all actives have a fitted effect of over 60% in size
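Huh7 reporter cells (NPC1 promoter driving luciferase) are dosed with compound for 24 h at 37 °C, 5% CO2; luciferase detection reagent is then added and luminescence measured after 10 min at ambient temperature.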
Rab9 prom act – Rab9 promoter activation | 2.8% of 320,000 active | Huh7 Rab9 promoter-luciferase reporter, luminescence, 24 h | Potency, µM (doses to about 9.22 µM), without a hit: top-dose activation, negative = inhibition, hits mostly activators; further: % of control where 0% means no effect; nearly all actives have a fitted effect of over 60% in size
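Huh7 reporter line, Rab9 promoter upstream of luciferase. Compound exposure 24 h at 37 °C in reduced-serum medium with 10% FBS. Read-out: luminescence.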
ELG1 genotoxic – induces genotoxicity in HEK293T cells with luciferase-tagged ELG1 | Potency, µM (highest dose often 46 µM), for inactives: top-dose activity change, positive = activation, usual class: activators | 1.3% of 330,000 active | HEK293T ELG1-luciferase reporter, luminescence, 16 h | AID 504466; further: % of control where 0% means no effect; nearly all actives have a fitted effect of over 60% in size
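Reporter readout depends on ELG1 protein level, which increases with genetic stress. After 16 hr compound exposure at 37 °C, luciferase activity was quantified using ONE-Glo.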
The depositor's hits bear a star; ? = inconclusive; / = no result shown; [ ] = remark or other dose. Rows were chosen to be rich in hits. Some 7.5% of all compounds tested hit in one or more screens of this group. The call rests on the fitted dose curve; in most records, active means well fitted curve in the direction sought with a large enough effect; inconclusive means small, poorly fitted or top-dose-only effect, or another doubt; inactive means no such curve, though single readings can be large; an effect the other way counts as inactive or inconclusive. Potency means the concentration at half of the fitted maximal effect.

SMILES	SMN2 splice up	FLuc modulator	NPC1 prom act	Rab9 prom act	ELG1 genotoxic
COc1cc(C2Nc3ccccc3C(=O)N2c2ccc3c(c2)OCCO3)ccc1OCC(C)C (centres undefined)	3.16µM*	15.1µM*	1µM*	0.562µM*	1.84µM*
O=C(Nc1cccc(C(=O)N2CCCC2)c1)c1ccccc1Cl	9.7%	-1.4%	0.0%	4.0%	2.2%
O=C(N/C=C/c1ccco1)OCc1ccccc1	12.6µM*	10.7µM*	?	3.55µM*	?
COc1ccc(-c2ccc(CCC(=O)O)n2C(C)C)cc1	22.5%	-2.3%[2.3 µM]	-2.7%	-0.5%	0.2%
O=C(/C=C/c1ccccc1)Nc1ccc(Cl)cn1	12.6µM*	2.69µM*	?	?	?
COc1ccc(NC(=O)CSc2nccn2Cc2ccco2)cc1	/	23.9µM*	2.51µM*	3.55µM*	16.4µM*
COc1ccc(CCN2CC(C(=O)O)CC2=O)cc1OC (centres undefined)	-8.2%	-2.1%	-1.0%	-5.2%	-1.9%
COCc1cc(=O)n2[nH]c(C(C)(C)C)cc2n1	/	-5.4%	0.7%	2.8%	0.1%
Cc1ccc(C(=O)Nc2scc(-c3ccccc3)c2C(=O)O)o1	4.2%	15.1µM*	-1.1%	3.2%	6.5%
COc1cc2c(cc1OC)-c1cc(NC3CCCCCCC3)nc(=O)n1CC2	-1.3%	?	-3.0%	0.8%	14.5%
CCCCC(=O)OCC(=O)Nc1ccc(C)c(F)c1	-12.5%	16.9µM*	0.6%	-7.6%	1.8%
COc1ccc2[nH]c3c(c2c1)CCN1C(=O)C(CC(=O)NCCC2=CCCCC2)C[C@H](C(=O)N2CCCCC2)[C@@]31C (some centres undefined)	/	/	/	/	-4.1%
CCOc1ccccc1/C=N/NC(=O)C[n+]1ccccc1	/	/	-1.6%	-2.6%	-0.1%
CN(C)/C=C/c1onc(-c2ccccc2Cl)c1C#N	24.1%	23.9µM*	?	?	?
CCc1ccc(NC(=O)COc2cccc(-n3cnnn3)c2)cc1	/	19µM*	-1.6%	-2.9%	4.0%
Cc1ccc(S(=O)(=O)C2(C(=O)Nc3ccc(F)cc3)CC2)cc1	-18.8%	1.8%	-3.7%	-1.5%	0.5%
O=C(CCNC(=O)c1ccccc1Cl)Nc1nc2ccc(F)cc2s1	/	?	27.6%	25.2%	10.9%
CN1C(=O)/C(=N\OC(=O)c2cccc3ccccc23)c2ccccc21	-10.5%	10.7µM*	1.5%	9.0%	5.4%
CCOc1cc(/C=N/O)cc(Br)c1OCC	-39.7%	0.8%	-5.6%	0.8%	-1.0%
CCn1c2ccc(C)cc2c2nc3cc(C(=O)O)ccc3nc21	13.9%	26.9µM*	19.0%	?	?
CC(=O)c1ccccc1OCCn1nc(C(=O)O)c2ccccc2c1=O	/	-0.7%	-2.2%	0.0%	-13.8%
O=C1c2cccc3cccc(c23)C(=O)N1OS(=O)(=O)c1ccccc1	4.3%	19µM*	1.4%	-3.3%	11.5%
O=C(NNC(=O)c1ccccc1O)c1cccc(Br)c1	/	16.9µM*	?	19.3%	13.4%
Cc1ccc(-c2cc(C(F)(F)F)n3ncc(-c4ccccc4)c3n2)cc1	11.6%	-0.3%	/	/	/
CC(=O)NCCc1nc2cc(NC(=O)c3cccs3)ccc2n1C	/	?	?	4.47µM*	-12.8%
SMILES	SMN2 splice up	FLuc modulator	NPC1 prom act	Rab9 prom act	ELG1 genotoxic
Cc1ccsc1C(=O)OCC(=O)Nc1sccc1C(N)=O	22.1%	5.36µM*	?	?	7.0%
CN1CCN(c2ccc(S(=O)(=O)N3CCCCC3)cc2N)CC1	/	6.5%	-4.0%	1.7%	2.5%
Cc1ccccc1CNC(=O)C(C)n1nc(C)n2c(cc3occc32)c1=O (centres undefined)	-2.2%	-8.7%	/	/	/
O=C(Nc1c(Cl)cccc1Cl)c1cc(-c2ccc3c(c2)OCO3)on1	15.3%	-21.7%	/	/	/
Clc1ccc(-c2nnc(-c3ccco3)o2)cc1	?	12µM*	3.55µM*	2.82µM*	?
Cc1ccc(C)n1-c1ccc(N2CCOCC2)cc1	20.6%	3.1%	0.6%	-12.1%	11.3%
O=C(c1cc(-c2ccc(F)cc2)on1)N1CCCCCC1	/	5.36µM*	0.891µM*	1.41µM*	?
O=C(CN1CC(c2ccccc2)CC1=O)OCc1ccccc1F (centres undefined)	?	12µM*	6.5%	11.6%	0.2%
c1csc(-c2nnc(N3CCOCC3)c3ccccc23)c1	-22.1%	?	-12.8%	-2.5%	2.9%
